Test results taken from PubChem BioAssay AID1851 (National Center for Advancing Translational Sciences (NCATS), 2009).
Out of some 16,000 compounds screened, about 5,700 (36%) were called active. About 24% were inconclusive and are not listed. This is one part of the list. Values without a mark were called inactive. Calls come from the whole dose curve; as a rule, active = well fitted curve in the direction sought with a large enough effect; inconclusive = small, poorly fitted or top-dose-only effect, or effect the other way; inactive = no such curve, though single readings can be large or run the other way.

Molecular target: Cytochrome P450 1A2 (Homo sapiens) (UniProt P05177)
Assay: Cytochrome panel assay with activity outcomes
Details: recombinant CYP, pro-luciferin dealkylation, luminescence, p450-cyp1a2; series mostly up to 57.1 µM; activity, negative = inhibition: at the top concentration
% is set by controls: 0 for no effect and ±100 for the full control effect.

Sequence of Cytochrome P450 1A2 (Homo sapiens) (P05177 whole entry, looked up): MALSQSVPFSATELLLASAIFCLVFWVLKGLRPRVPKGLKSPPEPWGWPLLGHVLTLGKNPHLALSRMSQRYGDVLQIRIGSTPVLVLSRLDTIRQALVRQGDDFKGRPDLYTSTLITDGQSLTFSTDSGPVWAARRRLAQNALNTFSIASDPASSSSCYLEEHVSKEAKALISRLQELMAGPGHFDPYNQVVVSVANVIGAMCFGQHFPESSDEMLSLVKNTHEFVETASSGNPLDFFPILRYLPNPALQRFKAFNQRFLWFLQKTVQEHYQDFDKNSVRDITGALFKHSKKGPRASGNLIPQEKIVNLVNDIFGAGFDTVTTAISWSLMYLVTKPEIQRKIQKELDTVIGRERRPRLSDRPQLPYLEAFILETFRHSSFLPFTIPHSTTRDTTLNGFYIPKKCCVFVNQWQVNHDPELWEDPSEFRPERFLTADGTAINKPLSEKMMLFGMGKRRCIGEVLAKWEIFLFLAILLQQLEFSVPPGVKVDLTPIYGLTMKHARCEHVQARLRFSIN

Row | SMILES | activity, negative = inhibition | AC50
1 | O=C(CCCCCn1c(=O)[nH]c2ccsc2c1=O)NCc1ccc2c(c1)OCO2 | – | 14.1 µM (active)
2 | CC(=O)Nc1ccc(C#Cc2ccc(NC(C)=O)cc2)cc1 | 2.37% | –
3 | O=c1c(-c2ccc(O)cc2)coc2cc(O)ccc12 | – | 15.8 µM (active)
4 | Cc1cc(=O)[nH]c(SCC(=O)Nc2nc3c(s2)CCCC3)n1 | – | 12.6 µM (active)
5 | CCCN1CCN(C(=O)CN2C(=O)CC(C)(C)S(=O)(=O)c3ccccc32)CC1 | -7.7% | –
6 | O=C(CN1CCN(c2ccc(Cl)cc2)CC1)Nc1cccc(F)c1 | – | 12.6 µM (active)
7 | CC(C)CO/N=C1/C[C@@H](O)[C@@H](O)[C@@H]2[C@@H]3C(=O)N(Cc4ccc5c(c4)OCO5)C(=O)[C@H]3CC[C@H]12 | 2.96% [at 11.4 µM] | –
8 | Cc1cc(C)n(C(=O)c2cc3c(s2)CCCC3)n1 | – | 0.282 µM (active)
9 | CC(C)(C)NC(=O)CSC(=Nc1ccc(F)cc1)NC#N | – | 2.51 µM (active)
10 | CC(=O)N1CCC2(CCN(Cc3ccncc3)CC2)CC1 | -11.1% | –
11 | CC1CCCN(CC(O)COCC2COc3ccccc3O2)C1 (stereo not given) | -7.91% | –
12 | COc1cc(/C=C(/C#N)c2nc3ccccc3[nH]2)ccc1OCC(=O)Nc1ccccc1C | 2.56% | –
13 | C[C@@H]1/C=C\CC(=O)OC[C@H](C)C(=O)N[C@@H](C)C(=O)OC1 | -0.299% [at 11.4 µM] | –
14 | CO/N=C(/C)CCC(=O)OC[C@@H]1O[C@H](C#Cc2ccccc2)C=C[C@@H]1Oc1ccc(C)cc1 | -10.1% [at 11.4 µM] | –
15 | Cc1ccc(C)c(-c2nn(-c3cc(N4CCN(CCO)CC4)ccc3[N+](=O)[O-])c(=O)c3ccccc23)c1 | -5.68% | –
16 | Cc1ccc(C(=O)O/N=C\c2ccc(N3CCCCC3)c([N+](=O)[O-])c2)cc1 | – | 0.251 µM (active)
17 | COC(=O)/C=C\CCc1coc(/C=C\CNC(=O)OC)n1 | 2.69% [at 11.4 µM] | –
18 | C/C(Cl)=C/CSc1nnc2n(N)c(=O)c3ccccc3n12 | – | 11.2 µM (active)
19 | O=[N+]([O-])C1=CC=C2C(=NC3(CCCCC3)N2O)C1=NC1CCCCC1 | – | 10 µM (active)
20 | COc1ccccc1CC(=O)Nc1cc2oc3ccccc3c2cc1OC | – | 1 µM (active)
21 | COc1cccc2c1OC[C@@H](CO)[C@H]2N(C)C(=O)Nc1ccc(Cl)cc1Cl | 2.57% | –
22 | CN(C)c1ccc(N=Nc2cccc3ccoc23)cc1 | – | 0.251 µM (active)
23 | c1ccc2sc(N3CCN(Cc4ccc5c(c4)OCO5)CC3)nc2c1 | – | 1 µM (active)
24 | O=C(O)C1C2C=CC3(CN(Cc4ccccn4)C(=O)C13)O2 (stereo not given) | -1.4% | –
25 | C/C(=N/O)[C@@H]1C[C@H](CC(=O)O)C1(C)C | -2.9% [at 11.4 µM] | –
